Results on 43 compounds are retold here after PubChem BioAssay (NCATS).

For assay [1], the target named is Metallo-beta-lactamase type 2 (Klebsiella pneumoniae) (UniProt C7C422). The experiment in a line: qHTS to identify inhibitors of the New Delhi Metallo-beta-lactamase (NDM): assay validation screen against the NCATS LOPAC Collection (AID 1794843).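 Also: nitrocefin turnover by NDM-1 measured as 485 nm absorbance at plateau; series mostly up to about 38 µM.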 The method, boiled down: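 NDM-1 at 2 nM final in 50 mM HEPES pH 7.0, 1 uM ZnSO4, 0.01% Tween20, preincubated with LOPAC compounds pinned in DMSO; 50 uM nitrocefin (stock) added. Hydrolysis read as absorbance at 485 nm in the plateau phase.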
Chain of Metallo-beta-lactamase type 2 (Klebsiella pneumoniae) (C7C422 whole entry, looked up): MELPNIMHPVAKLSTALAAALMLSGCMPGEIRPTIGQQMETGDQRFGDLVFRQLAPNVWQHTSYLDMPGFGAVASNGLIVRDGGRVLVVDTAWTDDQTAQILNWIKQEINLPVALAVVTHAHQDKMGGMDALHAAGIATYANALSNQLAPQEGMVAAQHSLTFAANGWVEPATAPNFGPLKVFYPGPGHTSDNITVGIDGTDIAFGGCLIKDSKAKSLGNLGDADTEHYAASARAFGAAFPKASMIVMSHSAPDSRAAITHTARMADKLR

Assay [2] addresses Glutathione peroxidase 1 (Homo sapiens) (UniProt P07203). The experiment in a line: Primary qHTS Assay for Inhibitors of Recombinant Selenoprotein Glutathione Peroxidase 1 (GPX1) (AID 1845191). Also: nearly all actives have a fitted effect of over 65% in size. Also: potency is read from the fitted curve at half-maximal effect. The method, boiled down: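 Recombinant GPX1 (10 nM final) was preincubated with compound for 30 min at room temperature, then reacted with 1 mM GSH, 0.5 mM CHP, 0.5 mM NADPH and 100 nM glutathione reductase; NADPH fluorescence (340/450 nm) was read at 0 and 15 min.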

In assay [3] the target is Phospholipid hydroperoxide glutathione peroxidase GPX4 (Homo sapiens) (UniProt P36969). The experiment in a line: Primary qHTS Assay for Inhibitors of Recombinant Selenoprotein Glutathione Peroxidase 4 (GPX4) (AID 1845192). Also: nearly all actives have a fitted effect of over 65% in size. The method, boiled down:
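GR-coupled readout: 100 nM GR, 1 mM GSH, 0.5 mM NADPH; NADPH fluorescence (ex 340/em 450 nm) read at t=0 and after 15 min RT. GPX4 200 nM, preincubated 30 min with compound; substrate 0.5 mM CHP.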
(In general: In qHTS, concentration-response curves come from the screen itself.)

Inconclusive results are not listed. The source made the active and inactive calls. Calls follow the shape of the dose curve; as a rule, active = well fitted curve in the direction sought with a large enough effect; inconclusive = small, poorly fitted or top-dose-only effect, or another doubt; inactive = no such curve, though single readings can be large; an effect the other way counts as inactive or inconclusive.

Chain of Glutathione peroxidase 1 (Homo sapiens) (P07203 whole entry, looked up): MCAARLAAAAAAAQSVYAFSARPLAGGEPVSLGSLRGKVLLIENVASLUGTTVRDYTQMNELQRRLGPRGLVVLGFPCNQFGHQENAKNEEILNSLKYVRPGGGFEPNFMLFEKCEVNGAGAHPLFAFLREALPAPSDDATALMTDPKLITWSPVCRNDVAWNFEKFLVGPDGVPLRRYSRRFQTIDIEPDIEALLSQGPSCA
Chain of Phospholipid hydroperoxide glutathione peroxidase GPX4 (Homo sapiens) (P36969 whole entry, looked up): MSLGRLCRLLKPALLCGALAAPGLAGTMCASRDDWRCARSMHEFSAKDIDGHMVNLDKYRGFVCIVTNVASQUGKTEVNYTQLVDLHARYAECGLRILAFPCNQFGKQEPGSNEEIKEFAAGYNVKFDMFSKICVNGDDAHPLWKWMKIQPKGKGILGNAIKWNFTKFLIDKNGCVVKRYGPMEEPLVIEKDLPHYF

In the case of `N[C@@H](CS(=O)O)C(=O)O`, the Potency result in assay [1], in assay [2] and in assay [3] was “inactive” throughout.
Turning to `O=c1onc2n1-c1cc(Br)ccc1OC2`, the Potency result in assay [1], in assay [2] and in assay [3] was “inactive” throughout.
As to `NC1C=CC=C(C(=O)O)C1` (stereo not given), the Potency result in assay [1], in assay [2] and in assay [3] was “inactive” in each case.
In the case of `CN1CC(O)C(O)C(O)C1CO` (stereo not given), the Potency entry in assay [1], in assay [2] and in assay [3] was “inactive” each time.
As to `c1ccc(CN2CCC3(CCCc4ccccc43)CC2)cc1`, the Potency entry in assay [1], in assay [2] and in assay [3] was “inactive” throughout.
Turning to `Cn1cc(C(=O)OCC2CCN(CCNS(C)(=O)=O)CC2)c2ccccc21`, the Potency result in assay [1], in assay [2] and in assay [3] was “inactive” throughout.
In the case of `c1ccc(C(NCc2cccnc2)(c2ccccc2)c2ccccc2)cc1`, the Potency entry in assay [1], in assay [2] and in assay [3] was “inactive” in each case.
Consider `Nc1ncnc2c1ncn2C1CCCC1`, for which the Potency result in assay [1], in assay [2] and in assay [3] was “inactive” in each case.
In the case of `NC1(C(=O)O)CC1`, the Potency entry in assay [1], in assay [2] and in assay [3] was “inactive” throughout.
For `N#Cc1cc2nc(O)c(O)nc2cc1[N+](=O)[O-]`, the Potency entry in assay [1], in assay [2] and in assay [3] was “inactive” in each case.
`CCCCOc1cc(CC2CNC(=O)N2)ccc1OC` (stereo not given): the Potency entry in assay [1], in assay [2] and in assay [3] was “inactive” each time.
As for `O=C(O)Cc1c[nH]c2ccc(O)cc12`, the Potency entry in assay [1], in assay [2] and in assay [3] was “inactive” each time.
For `Cc1cccc(C)c1OCC(N)C(C)C` (stereo not given), the Potency entry in assay [1], in assay [2] and in assay [3] was “inactive” each time.
`O[Si](CCCN1CCCCC1)(c1ccc(F)cc1)C1CCCCC1` (stereo not given): the Potency entry in assay [1], in assay [2] and in assay [3] was “inactive” each time.
Consider `C[C@@H](NCCc1ccc(O)cc1)[C@@H](O)c1ccc(O)cc1`, for which the Potency entry in assay [1], in assay [2] and in assay [3] was “inactive” in each case.
Take `Nc1ccc(CCNc2ncnc3c2ncn3C2OC(CO)C(O)C2O)cc1` (stereo not given): the Potency result in assay [1], in assay [2] and in assay [3] was “inactive” each time.
Regarding `CC[C@H](NC(=O)c1c(C)c(-c2ccccc2)nc2ccccc12)c1ccccc1`, the Potency result in assay [1], in assay [2] and in assay [3] was “inactive” throughout.
`N=C(N)c1ccccc1`: the Potency entry in assay [1], in assay [2] and in assay [3] was “inactive” throughout.
For the compound `CO/N=C(\C(=O)N[C@@H]1C(=O)N2C(C(=O)O)=C(CSc3nc(=O)c(O)nn3C)CSC12)c1csc(N)n1` (stereo not given in full), in assay [2], the Potency is 25.1 µM (active).
On to `O=C(O)c1cc2cc(F)ccc2[nH]1`, for which the Potency entry in assay [2] and in assay [3] was “inactive” each time.
Regarding `CC(=O)/C(C)=N/O`, the Potency result in assay [2] and in assay [3] was “inactive” each time.
For `CCCCOC(=O)NS(=O)(=O)c1sc(CC(C)C)cc1-c1ccc(Cn2c(CC)nc3c(C)cc(C)nc32)cc1`, the Potency result in assay [1], in assay [2] and in assay [3] was “inactive” throughout.
On to `O=c1ccc2c(OCCCCc3ccccc3)c3ccoc3cc2o1`, for which the Potency entry in assay [1], in assay [2] and in assay [3] was “inactive” each time.
Regarding `Cc1ccccc1/C=C/C1=NCCN1`, the Potency result in assay [2] and in assay [3] was “inactive” each time.
For the compound `Cc1nc(N=Nc2ccc(S(=O)(=O)O)cc2S(=O)(=O)O)c(COP(=O)(O)O)c(C=O)c1O`, the Potency entry in assay [1], in assay [2] and in assay [3] was “inactive” throughout.
Turning to `O=c1[nH]c(=S)[nH]c(-c2ccccc2)c1Cc1c(O)ccc2ccccc12`, the Potency entry in assay [2] and in assay [3] was “inactive” in each case.
Take `COC(=O)C(C)(N)Cc1ccc(O)cc1` (stereo not given): the Potency entry in assay [1], in assay [2] and in assay [3] was “inactive” in each case.
Take `C[C@]12C=CC(=O)C=C1CC[C@@H]1C2=CC[C@]2(C)[C@@H](C(=O)CN3CCN(c4cc(N5CCCC5)nc(N5CCCC5)n4)CC3)CC[C@@H]12`: the Potency entry in assay [2] and in assay [3] was “inactive” throughout.
`CCCCCCC(=O)OC1CC(C)(C)NC(C)(C)C1`: the Potency entry in assay [1] and in assay [3] was “inactive” each time.
For the compound `CCCCCCCCCC(=O)NC(CN1CCOCC1)[C@H](O)c1ccccc1` (stereo not given in full), the Potency result in assay [2] and in assay [3] was “inactive” in each case.
`Cc1nc2n(c(=O)c1CCN1CCC(c3noc4cc(F)ccc34)CC1)CCCC2O` (stereo not given): the Potency result in assay [1], in assay [2] and in assay [3] was “inactive” in each case.
Take `CCC(=O)N1CCN(C(=O)c2ccccc2)CC1`: the Potency result in assay [1], in assay [2] and in assay [3] was “inactive” throughout.
Turning to `O=C(O)/C(=C/c1c(C(=O)O)[nH]c2cc(Cl)cc(Cl)c12)c1ccccc1`, the Potency entry in assay [1], in assay [2] and in assay [3] was “inactive” in each case.
In the case of `O=[N+]([O-])c1cccc2cn[nH]c12`, the Potency entry in assay [2] and in assay [3] was “inactive” each time.
On to `CCCCCCCCCCC(C)(C)C(=O)Nc1c(OC)cc(OC)cc1OC`, for which the Potency result in assay [1], in assay [2] and in assay [3] was “inactive” throughout.
On to `CN[C@H](CC(=O)O)C(=O)O`, for which the Potency result in assay [2] and in assay [3] was “inactive” each time.
For `CC(C)C[C@H](NC(=O)C1OC1C(=O)O)C(=O)NCCCCN=C(N)N` (stereo not given in full), the Potency result in assay [1], in assay [2] and in assay [3] was “inactive” in each case.
For `COC(=O)[C@H](NC(=O)c1cc(-c2ccccc2)nc2ccccc12)c1ccccc1`, the Potency result in assay [2] and in assay [3] was “inactive” each time.
For `COc1cc(N)c(Cl)cc1C(=O)OCCN1CCCCC1`, the Potency result in assay [1], in assay [2] and in assay [3] was “inactive” in each case.
`COc1ccc(-c2ccc(N)[n+](CCCC(=O)O)n2)cc1`: the Potency entry in assay [1], in assay [2] and in assay [3] was “inactive” throughout.
`COc1cc2c(CCNC(C)=O)c[nH]c2cc1O`: the Potency entry in assay [1], in assay [2] and in assay [3] was “inactive” throughout.
For `CC(N)(Cc1ccc(O)c(O)c1)C(=O)O` (stereo not given), the Potency result in assay [2] and in assay [3] was “inactive” each time.
On to `N#CC(=C(\N)Sc1ccccc1N)/C(C#N)=C(/N)Sc1ccccc1N`, for which the Potency entry in assay [1] and in assay [3] was “inactive” each time.
